A selection: hits, their analogues and other compounds. The true share with any hit is near 12%.
JMJD2A Tudor: blocks the human JMJD2A Tudor domain; 390,000 compounds, 4.4% hits; Potency, µM (top dose mostly 114 µM), for the others: at the highest dose activity change, negative = inhibition, most hits filed as inhibitors; AID 504339; O75164; AlphaScreen JMJD2A-Tudor / H3K4me3 peptide binding; also: potency is read from the fitted curve at half-maximal effect; % is scaled to controls: 0 for no effect and ±100 for the full control effect; nearly all actives have a fitted effect of over 50% in size
PI5P4Ka inh: PI5P4K alpha (human) kinase inhibition; P48426; PI5P4Kalpha enzyme, ADP-Glo luminescence, 60 min; hits give low values; max response, %; 330,000 compounds, 1.2% hits; active = max response of -50% or lower; inconclusive = between -30% and -50%; inactive = -30% or higher; also: value at the top dose of about 77 µM; % is scaled to controls: 0 for no effect and ±100 for the full control effect
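Luminescence from ADP-Glo served as readout of PI5P4Kalpha activity in a qHTS format. Reaction: enzyme, substrate, compound, ATP at 5 microM final, 60 min at RT.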
G9a inh: blocks human histone lysine methyltransferase G9a; Q96KQ7; G9a H3K9 monomethylation, AlphaScreen, 2 h; Potency, µM (highest dose often 102 µM), for the others: top-dose activity, negative = inhibition, usual class: inhibitors; 350,000 compounds, 8.8% hits; also: potency is read from the fitted curve at half-maximal effect; % is scaled to controls: 0 for no effect and ±100 for the full control effect; nearly all actives have a fitted effect of over 75% in size
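Quantitative HTS format: methyltransferase activity on a biotin-tagged H3K9 peptide is measured by AlphaScreen, using a rabbit anti-monomethyl-H3K9 antibody with streptavidin donor and anti-IgG acceptor beads. Final levels are 20 nM enzyme, 500 nM peptide, 20 uM SAM; 2 h RT.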
PLK1 PBD block: blocks phosphopeptide binding to human PLK1 polo-box domain | P53350 | Plk1 PBD binding of FITC phosphopeptide, fluorescence polarization | Potency, µM, without a hit: max response, negative = inhibition, hits mostly inhibitors | 360,000 compounds, 2.8% hits | AID 720504; also: potency is read from the fitted curve at half-maximal effect; series mostly up to about 57 µM; % is scaled to controls: 0 for no effect and ±100 for the full control effect; nearly all actives have a fitted effect of over 65% in size
BAZ2B inh: BAZ2B (human) inhibition. Q9UIF8. AlphaScreen BAZ2B-H3K14Ac peptide displacement. Potency, µM (highest dose often 114 µM), for inactives: at the top dose activity change, negative = inhibition, hits mostly inhibitors. 360,000 compounds, 4.4% hits. AID 504333; also: potency is read from the fitted curve at half-maximal effect; % is scaled to controls: 0 for no effect and ±100 for the full control effect; nearly all actives have a fitted effect of over 60% in size
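Complex of BAZ2B and biotin-H3K14Ac (50 nM apiece) forms over 30 min at RT, then faces library compounds up to 110 uM for another 30 min; AlphaScreen beads added, 20 min dark incubation, luminescence read.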
HP1b binding inh: HP1-beta chromodomain-methylated histone interaction inhibition; 390,000 compounds, 0.56% hits; AlphaScreen HP1-beta / biotin-H3K9me3 peptide binding; P83916; Potency, µM (doses to about 114 µM), inactives show at the top dose activity change, negative = inhibition, hits mostly inhibitors; also: potency is read from the fitted curve at half-maximal effect; nearly all actives have a fitted effect of over 70% in size
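Compound inhibition of the preformed complex between 50 nM HP1-beta and 50 nM biotinylated H3K9me3 peptide was read by AlphaScreen. Buffer was PBS pH 7.4 with 0.01% Tween-20. Incubations ran 30 min at room temperature, with 10 ug/mL donor/acceptor beads.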
The depositor's hits bear a star; ? = inconclusive; . = no result given; [ ] = remark or other dose. Unless noted, calls follow the shape of the dose curve; as a rule, active = well fitted curve in the direction sought with a large enough effect; inconclusive = small, poorly fitted or top-dose-only effect, or another doubt; inactive = no such curve, though single readings can be large; an effect the other way counts as inactive or inconclusive.

SMILES	JMJD2A Tudor	PI5P4Ka inh	G9a inh	PLK1 PBD block	BAZ2B inh	HP1b binding inh
CC1=C(C(=O)OCC2CCCCC2)C(c2ccc(Cl)cc2Cl)CC(=O)N1 (stereo not drawn)	-17%	.	11%[59 µM]	.	2%	7%
O=C(Nc1ccc(F)cc1)c1ccc2c(c1)S(=O)(=O)N=C1CCCCCN12	4%	-1	4%[12.7 µM]	0%	8%	39%
CCN(CC(=O)Nc1ccccc1C(F)(F)F)C(=O)c1ccc(N2C(=O)CCC2=O)cc1	-4%	-4	.	-10%	-7%	14%
Cc1c(NC(=O)c2cc(-c3ccccc3)on2)c(=O)n(-c2ccccc2)n1C	100µM*	.	12%[59 µM]	-5%	8%	-7%
CC1Cc2cc(/C(O)=C3/C(=O)C(=O)N(CC4CCCO4)C3c3ccco3)ccc2O1 (stereo not drawn)	-14%[11.4 µM]	-19	?	30µM*	?	?
O=C(C(NS(=O)(=O)c1cccs1)c1ccccc1)N1CCN(c2ccccc2)CC1 (stereo not drawn)	?	.	45µM*	-26%	?	4%
O=C(COC(=O)/C=C/c1ccccc1[N+](=O)[O-])NCc1ccco1	-19%	0	.	-2%	.	-2%[57 µM]
COc1ccc(C2c3[nH]c4ccccc4c3C[C@H]3C(=O)N(C4CCN(Cc5ccccc5)CC4)CC(=O)N23)c(OC)c1 (stereo partly drawn)	22µM*	5	?	?	-37%	-16%
COc1ccc(CC(=O)NCC2CCCN(Cc3cccc(C(F)(F)F)c3)C2)cc1 (stereo not drawn)	?	0	.	27µM*	10%	-9%
O=C(Nc1cc(Cl)ccc1N1CCOCC1)c1ccc(Br)o1	-3%	7	25µM*	0%	?	22%
CCN1/C(=N\N)c2cccc3cccc1c23	7.9µM*	1	-169%[59 µM]	-9%	7.9µM*	?
CCc1ccccc1NC(=O)C1C2C=CC(O2)C1C(=O)O (stereo not drawn)	5%	1	35µM*	-6%	-5%	77%
Cc1ccc(NC(=O)c2ccc3c(O)c(S(=O)(=O)c4ccc(Cl)cc4)c(=O)[nH]c3c2)cc1	-21%	.	-3%[59 µM]	.	-31%	38%
COc1cccc(C2c3c(ncn(-c4ccccc4OC)c3=N)Oc3ccc4ccccc4c32)c1 (stereo not drawn)	56µM*	.	.	.	.	.
CCOc1ccccc1NC(=O)C(=O)/C=C(\O)c1cc(OC)ccc1OC	20µM*	-9	?	21µM*	9%	-15%
CCCCCN(C(=O)CCC(=O)OCC(=O)N1C(C)CCCC1C)c1c(N)n(CCCC)c(=O)[nH]c1=O (stereo not drawn)	-6%	-5	-12%	-6%	-2%	43%
CN(C(=O)COC(=O)c1ccc(Br)c(S(=O)(=O)N2CCOCC2)c1)C1CCCCC1	-13%	5	.	2%	.	20%
CC(=O)Nc1cc(-c2ccc(N3CCN(C)CC3)cc2)cn2c(-c3ccc(S(C)(=O)=O)cc3)cnc12	.	5	.	-3%	.	.
CCc1ccccc1NC(=O)C1CCCN1S(=O)(=O)c1ccc(-c2ccc(=O)[nH]n2)s1 (stereo not drawn)	-26%	-59*	?	-19%	-31%	4%
CN1OC[C@@H]2CN(Cc3cc(Cl)cc(Cl)c3)[C@H](c3cccc(-c4ccccc4)c3)C[C@@H]21	-28%	31	.	-9%	.	-4%
CC1=NN(C(N)=S)C(C)(C)C1	-10%	8	.	1%	-6%	43%
CN(C)S(=O)(=O)c1cccc(C(=O)Nc2ccccc2)c1	-9%[11.4 µM]	1	10%	-18%	-10%	36%
Cc1cc(C)c2c(CC(=O)Nc3c(C(=O)Nc4ccc(Cl)cc4)oc4ccccc34)coc2c1	-22%	.	-7%[59 µM]	.	-8%	-2%
CCOc1ncccc1C(=O)OCC(=O)NC1CCCCCC1	-4%	2	6%	-3%	4%	2%
O=S(=O)(O)c1ccc2c(N=Nc3ccc(S(=O)(=O)O)c4ccccc34)c(O)c(S(=O)(=O)O)cc2c1	.	.	28µM*	.	.	.
SMILES	JMJD2A Tudor	PI5P4Ka inh	G9a inh	PLK1 PBD block	BAZ2B inh	HP1b binding inh
O=C(CCNC(=O)c1ccccc1)Nc1cccnc1	45µM*	?	-26%	27µM*	19%	-1%
CCCCN1C(=O)C(O)(CC(=O)c2ccc(C(C)(C)C)cc2)c2ccccc21 (stereo not drawn)	-13%	.	-28%[59 µM]	.	-12%	21%
COc1ccc(CCNC(=O)c2ccn[nH]2)cc1OC	?	?	18%[0.501 µM]	3µM*	3%	0%
Cc1ccnc2c(N3C(=O)C4C5C=CC(C5)C4(C)C3=O)cccc12 (stereo not drawn)	5%	1	?	-10%	-4%	60%
CC1=NN(C(=S)Nc2ccccc2)C(C)(C)C1	-3%	-4	32µM*	-12%	11%	23%
O=C(Nc1ccc(N2CCOCC2)cc1)Nc1ccc2nc(-c3ccco3)c(-c3ccco3)nc2c1	?	.	1.8µM*	?	5%	-17%
COc1ccc2c(c1)c1c(c(=O)n(-c3cccc(Cl)c3)c(=O)n1CC(=O)NCC1CCCO1)n2C (stereo not drawn)	-7%	.	-3%[59 µM]	.	-8%	40%
Cc1ccc(NC(=O)c2cccc(S(=O)(=O)N(C)C3CCCCC3)c2)nc1	-1%	-3	-17%	-5%	-1%	10%
COc1ccccc1NC(=O)CN1CCN(CC(=O)Nc2ccc(F)cc2)CC1	-3%	-6	?	-11%	9%	40%
CN(C)c1cccc2c(/C=N/O)ccc(N(C)C)c12	-17%	3	?	-16%	-15%	-11%
Cc1cccc(OCC(=O)Nc2ccc(C(=O)OCc3cc(=O)n4nc(C5CC5)sc4n3)cc2)c1	-1%	.	0%[12.7 µM]	.	-1%	25%
CC1CCN(S(=O)(=O)c2ccc(S(=O)(=O)N3CCC4(CC3)OCCO4)cc2)CC1	0%	-3	11µM*	0%	-6%	17%
COC(=O)C1=C(C)N(c2ccc(F)c(Cl)c2)C(=O)C1	-11%	5	?	-9%	-10%	15%
O=C(/C=C\c1ccc(-c2ccccc2)o1)c1ccccc1	-32%	-1	10µM*	-3%	32µM*	?
CC(C)CNc1cc(N2CCCC2)ccc1[N+](=O)[O-]	?	.	11µM*	-5%	?	-28%
CCOC(=O)CN1CC23C=CC(O2)C(C(=O)NCc2ccc(C)cc2)C3C1=O (stereo not drawn)	2%	2	35µM*	-3%	-18%	33%
CCOC(=O)c1c(C)c(C(=O)NCCc2ccc(OC)cc2)c(C)n1CC	-3%	.	2%[59 µM]	.	-1%	30%
CCOC(=O)[C@]12CCCC=C1N(Cc1cccc3ccccc13)C(=O)[C@H](CC(=O)N1CCN(C(=O)C3CC3)CC1)C2	.	0	.	1%	.	.
NC(=S)N=Nc1ccc(NN=C(N)N)cc1	11µM*	-84*	?	3.8µM*	40µM*	4µM*

Source: PubChem
